Screening results: PubChem BioAssay, National Center for Advancing Translational Sciences (NCATS)
An excerpt weighted towards active compounds, which were near 17% of everything screened.
TDP1 cell CPT – DT40-hTDP1 cell growth loss with CPT; chicken DT40 Tdp1-/-;hTDP1 cells + 20 nM CPT, ATP luminescence, 48 h; Potency, µM (doses to about 46.2 µM), without a hit: at the highest dose activity change, negative = growth inhibition, most hits filed as inhibitors; 420,000 tested, 12% active; note: % is set by controls: 0 for no effect and ±100 for the full control effect; nearly all actives have a fitted effect of over 55% in size
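Chicken DT40 Tdp1-/- cells complemented with human TDP1, 400 cells/well, exposed to compounds plus 20 nM camptothecin for at least 48 h at 37 C; viability read as ATP content by CellTiter-Glo luminescence.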
TGFb inhibitor – blocks TGF-b signaling; HepG2 CAGA-GFP TGF-b/SMAD3 reporter, GFP fluorescence, 18 h; TGF-beta stimulated, 500 pg/mL final; Potency, µM (doses to about 46.1 µM), for the others: at the highest dose activity, negative = inhibition, actives largely listed as inhibitors; 410,000 tested, 1.2% active; note: % is set by controls: 0 for no effect and ±100 for the full control effect; nearly all actives have a fitted effect of over 65% in size
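Cell-based qHTS in HEPG2 carrying a CAGA-GFP Smad reporter; compounds added before 500 pg/mL final TGF-beta, 18 h incubation at 37 degrees C, GFP fluorescence quantified per cell by imaging cytometry.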
ATXN2 expr inh – ATXN2 expression inhibition; HEK-293 ATXN2-luciferase reporter, luminescence, 24 h; Potency, µM (highest dose often 57 µM), for the others: at the highest dose activity change, negative = inhibition, actives largely listed as inhibitors; 360,000 tested, 0.72% active; AID 1745845; note: % is set by controls: 0 for no effect and ±100 for the full control effect; nearly all actives have a fitted effect of over 55% in size
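qHTS (up to 57 uM final) was run with 24 h compound exposure of reporter cells at 37 °C. Each well was multiplexed: SteadyGlo luminescence measured ATXN2-luciferase expression after a fluorogenic Gly-Phe-AFC viability readout (25 uM final).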
DT40 TDP1 no CPT – qHTS for Inhibitors of human tyrosyl-DNA phosphodiesterase 1 (TDP1): qHTS in cells in absence of CPT; DT40 Tdp1-/- hTDP1 cells, no CPT, ATP luminescence, 48 h; Potency, µM (top dose mostly 46.2 µM), inactives show at the top dose activity change, negative = growth inhibition, usual class: inhibitors; 420,000 tested, 15% active; AID 686978, 2013; note: % is set by controls: 0 for no effect and ±100 for the full control effect; nearly all actives have a fitted effect of over 55% in size
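Chicken DT40 Tdp1-/- cells complemented with human TDP1, screened without camptothecin (DMSO vehicle only), 400 cells/well. Compounds pin-transferred, cells incubated at 37 °C for at least 48 hr. Growth read as ATP-dependent luminescence (CellTiter-Glo, 30 min at RT).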
ATXN viability – viability counter-screen for ATXN expression inhibitors; S2 cells (HEK-293 line with an ATXN2-luciferase reporter) viability, CellTiter-Fluor protease fluorescence, 24 h; Potency, µM (titrated, usually from 56.7 µM), most hits filed as cytotoxic; 400,000 tested, 0.49% active; note: nearly all actives have a fitted effect of over 40% in size
HepG2 tox – kills HepG2 cells in TGF-b inhibitor counter-screen | Potency, µM (titrated, usually from 46.1 µM), for the others: top-dose activity change, negative = cytotoxicity, actives largely listed as cytotoxic | 410,000 tested, 0.76% active | AID 588856 | HepG2 CAGA-GFP viability, ATP luminescence, 18 h
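HepG2 CAGA-GFP cells (1000/well, DMEM with 1% FBS) received compound, then TGF-beta at 500 pg/mL final, and were incubated 18 hours at 37 degrees C. Viability was read by CellTiter-Glo luminescence. Media-only wells were set as complete cell-killing and DMSO as no toxicity.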
* = called active by the depositor; i = inactive; ? = inconclusive; · = no result shown; [ ] = another dose, or the depositor's remark. Calls come from the whole dose curve; as a rule, active = well fitted curve in the direction sought with a large enough effect; inconclusive = small, poorly fitted or top-dose-only effect, or another doubt; inactive = no such curve, though single readings can be large; an effect the other way counts as inactive or inconclusive. Potency is the fitted concentration of half-maximal effect.

SMILES	TDP1 cell CPT	TGFb inhibitor	ATXN2 expr inh	DT40 TDP1 no CPT	ATXN viability	HepG2 tox
Cc1ccc(NS(=O)(=O)c2ccc3c(c2)CCCN3C(=O)C2CCC2)c(C)c1	?	?	?	?	?	-41%
O=c1[nH]c(CSc2ncccn2)nc2c1cnn2-c1ccccc1	-26%	-7%	7%	-20%	i	-7%
COc1ccc(CC(=O)NCc2cccc(Cl)c2)cc1S(=O)(=O)N1CCOCC1	-18%	0%	·	?	i	0%
CCOc1c(Br)cc(C(=O)NCCCn2ccnc2)cc1OC	-3%	4%	-2%	16%	i	-27%
CCn1cc(C(=O)NC2CC(C)(C)Cc3c2cnn3-c2cccc(F)c2)cn1 (stereo not given)	16µM*	7%	8%	21µM*	i	15%
COc1cc2[nH]c(=S)nc(NCc3ccc(Cl)cc3)c2cc1OC	?	-1%	-36%	?	i	-4%
CCn1nc(C)cc1C(=O)NC1CCCc2c1cnn2-c1cc(F)cc(F)c1 (stereo not given)	?	2%	5%	18µM*	i	2%
O=C(N/N=C/c1ccc2cccc(OCc3ccccc3)c2n1)c1ccc(Br)cc1	16µM*	-11%	-7%	?	i	-11%
COCCn1c(C)cc(C(=O)CSc2nc3ccccc3s2)c1C	13µM*	0%	-11%	18µM*	i	-30%
O=C(N/N=C/c1ccccn1)c1cc([N+](=O)[O-])cc([N+](=O)[O-])c1	?	4.5µM*	·	21µM*	?	-52%
CCc1nnc(NC(=O)/C=C/c2cccs2)s1	-30%	0%	59%	-24%	i	31%
CCNC(=S)N1CCN(Cc2ccc3c(c2)OCO3)CC1	-11%	13%	-18%	12%	i	1%
COCCn1c(-c2ccc3ccccc3c2)nc2c1c(=O)[nH]c(=O)n2CC(C)C	?	?	-7%	23µM*	i	-20%
CCc1cnn2c(NCc3ccc[n+]([O-])c3)cc(N3CCCC[C@@H]3CCO)nc12	·	·	0.014µM*	·	·	·
COc1ccccc1Nc1ncc2c(n1)CCN(Cc1ccc(C)s1)C2	-6%	19%	4%	-10%	i	-14%
O=C(c1n[nH]c2c1CCCC2)N1CCOc2ccc(C(O)C3CCCCC3)cc2C1 (stereo not given)	-25%	·	·	-27%	i	·
Cc1noc(C)c1C(=O)N(C)C[C@@H]1OCc2ccccc2-c2c(n(C)c3ccccc23)C(=O)N([C@H](C)CO)C[C@H]1C	?	-2%	-8%	18µM*	i	-15%
O=C(c1ccc2c(c1)OCCO2)N(Cc1cccnc1)c1nc2c(F)cc(F)cc2s1	?	?	·	?	·	-20%
Cc1ccc(-n2[nH]c(C)c(/C=N/NC(=O)c3ccc(O)cc3O)c2=O)cc1	12µM*	-9%	?	5.2µM*	i	-51%
CC(C)OP(=O)(CP(=O)(OC(C)C)OC(C)C)OC(C)C	·	·	3%	·	i	·
O=C1CC(c2ccccc2Cl)CC(O)=C1C=NCCCO (stereo not given)	-3%	-1%	·	-5%	i	-3%
O=C(NCCN1Cc2ccccc2OC(c2ccccc2F)C1)c1cncs1 (stereo not given)	-2%[9.04 µM]	·	·	?	i	·
CCOC(=O)c1cc2c(=O)n3ccccc3nc2n(Cc2ccco2)c1=NC(=O)c1ccccc1OCC	?	?	-1%	18µM*	·	4%
Clc1ccc2nc(-c3cccc(SC4CCCCC4)c3)c(NCc3ccccc3)n2c1	16µM*	3%	-10%	?	i	-19%
Cc1ccc(NC(=O)COc2coc(CN3CCc4ccccc4C3)cc2=O)c(C)c1	?	-18%	-15%	?	?	5%
SMILES	TDP1 cell CPT	TGFb inhibitor	ATXN2 expr inh	DT40 TDP1 no CPT	ATXN viability	HepG2 tox
OC(c1cccc(Cl)c1)c1ncc(-c2cccc(C(F)(F)F)c2)[nH]1 (stereo not given)	?	?	?	23µM*	?	-63%
CCOc1cc(C=O)cc(Cl)c1OCC(N)=O	?	7%	·	18µM*	i	9%
Cc1c([N+](=O)[O-])cnc(Sc2ccccc2)c1[N+](=O)[O-]	?	13µM*	·	9.2µM*	14µM*	20µM*
CCOc1ccc2nc(NC(=O)Cc3cccs3)sc2c1	18µM*	-15%	66%	?	i	-13%
CC(C)c1nc2sc3c(SCC(=O)NCc4ccco4)ncnc3c2c2c1CCC2	?	-3%	-1%	16µM*	i	-4%
CC(Oc1cccc(Cl)c1)C(=O)N(C)CC(=O)Nc1ccc(N2CCOCC2)cc1 (stereo not given)	13µM*	0%	-13%	16µM*	i	-17%
Nc1ccn([C@@H]2O[C@H](C(=O)N[C@H](COC=O)Cc3ccccc3)[C@@H](O)[C@H]2O)c(=O)n1	-10%	-4%	6%	3%	i	5%
NC(=O)CC(NC(=O)Cc1ccc(Br)cc1)c1ccc(N2CCCCCCC2)c([N+](=O)[O-])c1 (stereo not given)	?	?	0%	-23%	?	-62%
COc1ccc(NS(=O)(=O)c2ccc(NC(=O)C3CC3)cc2)cc1	8.2µM*	-9%	-3%	9.2µM*	i	18%
O=C(NCc1nnc(SCC(=O)N2CCOCC2)o1)c1cccs1	-15%	-1%	-9%	5%	i	2%
CCc1nn(CC(=O)NC(C)C)c(=O)c2cc3cc(F)ccc3n12	6%	0%	0%	-13%	i	1%
CC1=NN(C(=O)Cc2ccccc2)C(O)(c2ccccc2)C1 (stereo not given)	2.9µM*	20%	12%	4.1µM*	i	-2%
Cc1ccc2c(CN3CCCCC3)cc(=O)oc2c1C	4%	-8%	22%	4%	i	-28%
Cc1ccc(S(=O)(=O)NCC(=O)NCc2ccncc2)cc1	-12%	2%	4%	-4%	i	-6%
